{"source": "the supplement of paper PMC4466140"}
{"target": "AgAbp1", "test": "SPOT peptide array binding signal intensity (averaged, normalized) (arbitrary units (background-subtracted, floor 0; scale differs between SH3 domains)); higher = stronger binding of the SH3 domain to the peptide", "method_in_brief": "(§1)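 Detection of bound protein relied on anti-GST antibody, an HRP anti-mouse secondary and luminol, with imaging and quantification in Genespotter. The bound protein was GST-fused SH3 domains from four yeast species, incubated at 10 μg/ml overnight at 4°C in TBS-based blocking buffer on cellulose membranes carrying synthetic 15-mer peptides with cysteines replaced by serines. Binding signal is normalized, background-subtracted spot intensity averaged over replicates, in arbitrary units that differ between domains.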"}
{"binder": "KWVRRPKLMTPLTFS", "SPOT peptide array binding signal intensity": 205}
{"target": "AgBbc1", "test": "SPOT peptide array binding signal intensity (averaged, normalized) (arbitrary units (background-subtracted, floor 0; scale differs between SH3 domains)); higher = stronger binding of the SH3 domain to the peptide", "method_in_brief": "as §1"}
{"binder": "KWVRRPKLMTPLTFS", "SPOT peptide array binding signal intensity": 73.5}
{"target": "AgBem1-D1", "test": "SPOT peptide array binding signal intensity (averaged, normalized) (arbitrary units (background-subtracted, floor 0; scale differs between SH3 domains)); higher = stronger binding of the SH3 domain to the peptide", "method_in_brief": "as §1"}
{"binder": "KWVRRPKLMTPLTFS", "SPOT peptide array binding signal intensity": 169}
{"target": "AgBzz1-D1", "test": "SPOT peptide array binding signal intensity (averaged, normalized) (arbitrary units (background-subtracted, floor 0; scale differs between SH3 domains)); higher = stronger binding of the SH3 domain to the peptide", "method_in_brief": "as §1"}
{"binder": "KWVRRPKLMTPLTFS", "SPOT peptide array binding signal intensity": 25}
{"target": "AgBzz1-D2", "test": "SPOT peptide array binding signal intensity (averaged, normalized) (arbitrary units (background-subtracted, floor 0; scale differs between SH3 domains)); higher = stronger binding of the SH3 domain to the peptide", "method_in_brief": "as §1"}
{"binder": "KWVRRPKLMTPLTFS", "SPOT peptide array binding signal intensity": 8}
{"target": "AgCyk3", "test": "SPOT peptide array binding signal intensity (averaged, normalized) (arbitrary units (background-subtracted, floor 0; scale differs between SH3 domains)); higher = stronger binding of the SH3 domain to the peptide", "method_in_brief": "as §1"}
{"binder": "KWVRRPKLMTPLTFS", "SPOT peptide array binding signal intensity": 3}
{"target": "AgFus1", "test": "SPOT peptide array binding signal intensity (averaged, normalized) (arbitrary units (background-subtracted, floor 0; scale differs between SH3 domains)); higher = stronger binding of the SH3 domain to the peptide", "method_in_brief": "as §1"}
{"binder": "KWVRRPKLMTPLTFS", "SPOT peptide array binding signal intensity": 754}
{"target": "AgHof1", "test": "SPOT peptide array binding signal intensity (averaged, normalized) (arbitrary units (background-subtracted, floor 0; scale differs between SH3 domains)); higher = stronger binding of the SH3 domain to the peptide", "method_in_brief": "as §1"}
{"binder": "KWVRRPKLMTPLTFS", "SPOT peptide array binding signal intensity": 110}
{"target": "AgHse1", "test": "SPOT peptide array binding signal intensity (averaged, normalized) (arbitrary units (background-subtracted, floor 0; scale differs between SH3 domains)); higher = stronger binding of the SH3 domain to the peptide", "method_in_brief": "as §1"}
{"binder": "KWVRRPKLMTPLTFS", "SPOT peptide array binding signal intensity": 818}
{"target": "AgLsb1", "test": "SPOT peptide array binding signal intensity (averaged, normalized) (arbitrary units (background-subtracted, floor 0; scale differs between SH3 domains)); higher = stronger binding of the SH3 domain to the peptide", "method_in_brief": "as §1"}
{"binder": "KWVRRPKLMTPLTFS", "SPOT peptide array binding signal intensity": 495}
{"target": "AgLsb4", "test": "SPOT peptide array binding signal intensity (averaged, normalized) (arbitrary units (background-subtracted, floor 0; scale differs between SH3 domains)); higher = stronger binding of the SH3 domain to the peptide", "method_in_brief": "as §1"}
{"binder": "KWVRRPKLMTPLTFS", "SPOT peptide array binding signal intensity": 71}
{"target": "AgMyo5", "test": "SPOT peptide array binding signal intensity (averaged, normalized) (arbitrary units (background-subtracted, floor 0; scale differs between SH3 domains)); higher = stronger binding of the SH3 domain to the peptide", "method_in_brief": "as §1"}
{"binder": "KWVRRPKLMTPLTFS", "SPOT peptide array binding signal intensity": "≤ 0"}
{"target": "AgNbp2", "test": "SPOT peptide array binding signal intensity (averaged, normalized) (arbitrary units (background-subtracted, floor 0; scale differs between SH3 domains)); higher = stronger binding of the SH3 domain to the peptide", "method_in_brief": "as §1"}
{"binder": "KWVRRPKLMTPLTFS", "SPOT peptide array binding signal intensity": 371}
{"target": "AgRvs167", "test": "SPOT peptide array binding signal intensity (averaged, normalized) (arbitrary units (background-subtracted, floor 0; scale differs between SH3 domains)); higher = stronger binding of the SH3 domain to the peptide", "method_in_brief": "as §1"}
{"binder": "KWVRRPKLMTPLTFS", "SPOT peptide array binding signal intensity": 8}
{"target": "AgSho1", "test": "SPOT peptide array binding signal intensity (averaged, normalized) (arbitrary units (background-subtracted, floor 0; scale differs between SH3 domains)); higher = stronger binding of the SH3 domain to the peptide", "method_in_brief": "as §1"}
{"binder": "KWVRRPKLMTPLTFS", "SPOT peptide array binding signal intensity": 185}
{"target": "AgSla1-D1-D2", "test": "SPOT peptide array binding signal intensity (averaged, normalized) (arbitrary units (background-subtracted, floor 0; scale differs between SH3 domains)); higher = stronger binding of the SH3 domain to the peptide", "method_in_brief": "as §1"}
{"binder": "KWVRRPKLMTPLTFS", "SPOT peptide array binding signal intensity": 275}
{"target": "AgSla1-D3", "test": "SPOT peptide array binding signal intensity (averaged, normalized) (arbitrary units (background-subtracted, floor 0; scale differs between SH3 domains)); higher = stronger binding of the SH3 domain to the peptide", "method_in_brief": "as §1"}
{"binder": "KWVRRPKLMTPLTFS", "SPOT peptide array binding signal intensity": 11.2}
{"target": "CaAbp1-D1", "test": "SPOT peptide array binding signal intensity (averaged, normalized) (arbitrary units (background-subtracted, floor 0; scale differs between SH3 domains)); higher = stronger binding of the SH3 domain to the peptide", "method_in_brief": "as §1"}
{"binder": "KWVRRPKLMTPLTFS", "SPOT peptide array binding signal intensity": 498}
{"target": "CaAbp1-D2", "test": "SPOT peptide array binding signal intensity (averaged, normalized) (arbitrary units (background-subtracted, floor 0; scale differs between SH3 domains)); higher = stronger binding of the SH3 domain to the peptide", "method_in_brief": "as §1"}
{"binder": "KWVRRPKLMTPLTFS", "SPOT peptide array binding signal intensity": 297}
{"target": "CaBbc1", "test": "SPOT peptide array binding signal intensity (averaged, normalized) (arbitrary units (background-subtracted, floor 0; scale differs between SH3 domains)); higher = stronger binding of the SH3 domain to the peptide", "method_in_brief": "as §1"}
{"binder": "KWVRRPKLMTPLTFS", "SPOT peptide array binding signal intensity": 192}
{"target": "CaBem1-D1", "test": "SPOT peptide array binding signal intensity (averaged, normalized) (arbitrary units (background-subtracted, floor 0; scale differs between SH3 domains)); higher = stronger binding of the SH3 domain to the peptide", "method_in_brief": "as §1"}
{"binder": "KWVRRPKLMTPLTFS", "SPOT peptide array binding signal intensity": 329}
{"target": "CaBzz1-D1", "test": "SPOT peptide array binding signal intensity (averaged, normalized) (arbitrary units (background-subtracted, floor 0; scale differs between SH3 domains)); higher = stronger binding of the SH3 domain to the peptide", "method_in_brief": "as §1"}
{"binder": "KWVRRPKLMTPLTFS", "SPOT peptide array binding signal intensity": 164}
{"target": "CaBzz1-D2", "test": "SPOT peptide array binding signal intensity (averaged, normalized) (arbitrary units (background-subtracted, floor 0; scale differs between SH3 domains)); higher = stronger binding of the SH3 domain to the peptide", "method_in_brief": "as §1"}
{"binder": "KWVRRPKLMTPLTFS", "SPOT peptide array binding signal intensity": 121}
{"target": "CaCyk3", "test": "SPOT peptide array binding signal intensity (averaged, normalized) (arbitrary units (background-subtracted, floor 0; scale differs between SH3 domains)); higher = stronger binding of the SH3 domain to the peptide", "method_in_brief": "as §1"}
{"binder": "KWVRRPKLMTPLTFS", "SPOT peptide array binding signal intensity": 45}
{"target": "CaFus1", "test": "SPOT peptide array binding signal intensity (averaged, normalized) (arbitrary units (background-subtracted, floor 0; scale differs between SH3 domains)); higher = stronger binding of the SH3 domain to the peptide", "method_in_brief": "as §1"}
{"binder": "KWVRRPKLMTPLTFS", "SPOT peptide array binding signal intensity": 1360}
{"target": "CaHof1", "test": "SPOT peptide array binding signal intensity (averaged, normalized) (arbitrary units (background-subtracted, floor 0; scale differs between SH3 domains)); higher = stronger binding of the SH3 domain to the peptide", "method_in_brief": "as §1"}
{"binder": "KWVRRPKLMTPLTFS", "SPOT peptide array binding signal intensity": 1.5}
{"target": "CaHse1", "test": "SPOT peptide array binding signal intensity (averaged, normalized) (arbitrary units (background-subtracted, floor 0; scale differs between SH3 domains)); higher = stronger binding of the SH3 domain to the peptide", "method_in_brief": "as §1"}
{"binder": "KWVRRPKLMTPLTFS", "SPOT peptide array binding signal intensity": 180}
{"target": "CaLsb1", "test": "SPOT peptide array binding signal intensity (averaged, normalized) (arbitrary units (background-subtracted, floor 0; scale differs between SH3 domains)); higher = stronger binding of the SH3 domain to the peptide", "method_in_brief": "as §1"}
{"binder": "KWVRRPKLMTPLTFS", "SPOT peptide array binding signal intensity": 7}
{"target": "CaLsb4", "test": "SPOT peptide array binding signal intensity (averaged, normalized) (arbitrary units (background-subtracted, floor 0; scale differs between SH3 domains)); higher = stronger binding of the SH3 domain to the peptide", "method_in_brief": "as §1"}
{"binder": "KWVRRPKLMTPLTFS", "SPOT peptide array binding signal intensity": 346}
{"target": "CaMyo5", "test": "SPOT peptide array binding signal intensity (averaged, normalized) (arbitrary units (background-subtracted, floor 0; scale differs between SH3 domains)); higher = stronger binding of the SH3 domain to the peptide", "method_in_brief": "as §1"}
{"binder": "KWVRRPKLMTPLTFS", "SPOT peptide array binding signal intensity": 11.5}
{"target": "CaNbp2", "test": "SPOT peptide array binding signal intensity (averaged, normalized) (arbitrary units (background-subtracted, floor 0; scale differs between SH3 domains)); higher = stronger binding of the SH3 domain to the peptide", "method_in_brief": "as §1"}
{"binder": "KWVRRPKLMTPLTFS", "SPOT peptide array binding signal intensity": 757}
{"target": "CaRvs167", "test": "SPOT peptide array binding signal intensity (averaged, normalized) (arbitrary units (background-subtracted, floor 0; scale differs between SH3 domains)); higher = stronger binding of the SH3 domain to the peptide", "method_in_brief": "as §1"}
{"binder": "KWVRRPKLMTPLTFS", "SPOT peptide array binding signal intensity": 162}
{"target": "CaRvs167-3", "test": "SPOT peptide array binding signal intensity (averaged, normalized) (arbitrary units (background-subtracted, floor 0; scale differs between SH3 domains)); higher = stronger binding of the SH3 domain to the peptide", "method_in_brief": "as §1"}
{"binder": "KWVRRPKLMTPLTFS", "SPOT peptide array binding signal intensity": 27.8}
{"target": "CaSho1", "test": "SPOT peptide array binding signal intensity (averaged, normalized) (arbitrary units (background-subtracted, floor 0; scale differs between SH3 domains)); higher = stronger binding of the SH3 domain to the peptide", "method_in_brief": "as §1"}
{"binder": "KWVRRPKLMTPLTFS", "SPOT peptide array binding signal intensity": 522}
{"target": "CaSla1-D1-D2", "test": "SPOT peptide array binding signal intensity (averaged, normalized) (arbitrary units (background-subtracted, floor 0; scale differs between SH3 domains)); higher = stronger binding of the SH3 domain to the peptide", "method_in_brief": "as §1"}
{"binder": "KWVRRPKLMTPLTFS", "SPOT peptide array binding signal intensity": 623}
{"target": "CaSla1-D3", "test": "SPOT peptide array binding signal intensity (averaged, normalized) (arbitrary units (background-subtracted, floor 0; scale differs between SH3 domains)); higher = stronger binding of the SH3 domain to the peptide", "method_in_brief": "as §1"}
{"binder": "KWVRRPKLMTPLTFS", "SPOT peptide array binding signal intensity": 264}
{"target": "ScAbp1", "test": "SPOT peptide array binding signal intensity (averaged, normalized) (arbitrary units (background-subtracted, floor 0; scale differs between SH3 domains)); higher = stronger binding of the SH3 domain to the peptide", "method_in_brief": "as §1"}
{"binder": "KWVRRPKLMTPLTFS", "SPOT peptide array binding signal intensity": 103}
